High-throughput results from PubChem.
FBPA coupling cs – counter-screen for Giardia aldolase inhibitors: coupling enzyme system. coupling enzyme system counterscreen, AmpLite Red fluorescence. AID 2472. activity change, negative = inhibition, % at 58.2 µM, hits read low. actives 0.67% (n = 290,000); in the data active means activity change below about -30%
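Activity here indicates interference with the coupling reaction, not aldolase inhibition. Compounds at 57.5 uM final met coupling enzymes for 10 min at RT; substrate and AmpLite Red detection followed, with a 525/598 nm fluorescence read after 20 min.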
Sfp PPTase inh – blocks B. subtilis Sfp PPTase activity; actives 3.5% (n = 310,000); Potency, µM, without a hit: largest response in the series, negative = inhibition, actives largely listed as inhibitors; Biochemical Sfp PPTase activity, qHTS; AID 1490;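 further: the enzyme is Sfp with the accession as filed and its product quenches rhodamine fluorescence; potency means the concentration at half of the fitted maximal effect; 0% = enzyme reaction without inhibitor and -100% = no enzyme wells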
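Fluorescence-quenching assay: 15 nM Sfp-PPTase preincubated 15 min at room temperature with compound, then 5 uM rhodamine-CoA and 12.5 uM BHQ-2-labelled YbbR peptide added. Fluorescence (ex 525/em 598 nm) read at start and after 30 min; difference gives rate.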
Tau fluor cs – counter-screen for tau fibril formation inhibitors. tau K18 P301L Alexa594 fluorescence, heparin fibrillization. Potency, µM (series often up to 57.7 µM), inactives show at the top dose activity change, negative = decrease. actives 0.93% (n = 280,000). AID 1463; further: potency means the concentration at half of the fitted maximal effect; nearly all actives have a fitted effect of over 55% in size
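Human K18 P301L tau (15 uM unlabeled plus 0.24 uM Alexa 594-labeled, final) in 100 mM sodium acetate pH 7 was mixed with compound and 20 uM heparin and incubated 6 hr at 37 C.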
Tau ThT inhib – inhibitors of human tau fibril formation, thioflavin T binding. P10636. recombinant tau K18 P301L, heparin-induced fibrillization, ThT fluorescence. Potency, µM (titrated, usually from 57.4 µM), for inactives: at the highest dose activity, negative = inhibition, usual class: inhibitors. actives 2.1% (n = 270,000). AID 1460; further: potency means the concentration at half of the fitted maximal effect; nearly all actives have a fitted effect of over 55% in size
Target sequence (P10636 561-689 P618L limits assumed): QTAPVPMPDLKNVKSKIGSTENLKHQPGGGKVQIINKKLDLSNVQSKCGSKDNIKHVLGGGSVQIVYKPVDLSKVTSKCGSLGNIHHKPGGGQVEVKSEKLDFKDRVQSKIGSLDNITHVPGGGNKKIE
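ThT emission at 510 nm, taken 1 hr after adding 30 uM dye, quantifies aggregates formed when 20 uM heparin acts on human tau K18 P301L for 6 hr at 37 C.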
Tau FP inhib – inhibitors of human tau fibril formation. Potency, µM (series often up to 57.7 µM), inactives show at the top dose activity, negative = inhibition, most hits filed as inhibitors. AID 1468. P10636. K18 P301L tau heparin fibrillization, Alexa594 FP, 6 h. actives 0.39% (n = 280,000); further: potency means the concentration at half of the fitted maximal effect; nearly all actives have a fitted effect of over 55% in size
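Compound effects on tau fibrillization are measured by Alexa 594 fluorescence polarization (ex 555, em 632 nm). K18 P301L tau is used at 15 uM with 0.24 uM labeled tracer, and 20 uM heparin induces aggregation over 6 hr at 37 C.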
JMJD2E inh – inhibitors of human JMJD2E histone demethylase. B2RXH2. JMJD2E catalytic domain, FDH-coupled NADH fluorescence (FDH is formaldehyde dehydrogenase). Potency, µM (top dose mostly 57.1 µM), for inactives: top-dose activity change, negative = inhibition, actives largely listed as inhibitors. actives 1.6% (n = 230,000); active means well fitted inhibition curve with a large enough effect, not every such curve was filed as active; inconclusive means small, poorly fitted or top-dose-only effect, or another doubt; inactive means no such curve, though single readings can be large or run the other way;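 further: potency means the concentration at half of the fitted maximal effect; 0% = wells with enzyme and -100% = buffer wells without enzyme; nearly all actives have a fitted effect of over 50% in size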
Target sequence (B2RXH2 1-337 limits assumed): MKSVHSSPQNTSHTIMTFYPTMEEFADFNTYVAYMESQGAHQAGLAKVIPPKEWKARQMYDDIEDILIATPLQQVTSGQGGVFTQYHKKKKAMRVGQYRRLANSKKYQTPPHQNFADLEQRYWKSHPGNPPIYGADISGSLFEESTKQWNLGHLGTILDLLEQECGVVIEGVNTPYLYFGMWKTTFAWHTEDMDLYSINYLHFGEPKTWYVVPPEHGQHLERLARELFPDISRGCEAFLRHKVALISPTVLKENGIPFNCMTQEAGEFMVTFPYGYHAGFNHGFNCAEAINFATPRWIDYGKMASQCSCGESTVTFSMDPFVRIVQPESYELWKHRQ
* hit, by the source's call; ? = inconclusive; . = not tested or not shown; ! = a repeat was not active; [ ] = another dose, or the depositor's remark. A selection: hits, their analogues and other compounds. The true share with any hit is near 5.3%. Unless noted, the call rests on the fitted dose curve; in most records, active means well fitted curve in the direction sought with a large enough effect; inconclusive means small, poorly fitted or top-dose-only effect, or another doubt; inactive means no such curve, though single readings can be large; an effect the other way counts as inactive or inconclusive. Unless noted, on the % scale 0 is the no-effect control and ±100 the full control effect.

SMILES	FBPA coupling cs	Sfp PPTase inh	Tau fluor cs	Tau ThT inhib	Tau FP inhib	JMJD2E inh
NC(N)=NCCC[C@H](N)C(=O)NCC(=O)N[C@@H](CC(=O)O)C(=O)N[C@@H](CO)C(=O)O	1	0%	.	.	.	.
O=C(Nc1nccs1)c1ccc(-c2ccc([N+](=O)[O-])cc2)o1	-1	25µM*	-19%	?	-4%	4%
N#C/C(=C1/SCC(c2ccccc2Cl)S1)n1ccnc1 (centres undefined)	.	6%	.	.	.	.
COc1cccc(NC(=O)NC2(C(F)(F)F)Oc3ccccc3O2)c1	2	-7%	18µM*[quencher]	?	5%	5%
O=C(CN1C(=O)COc2ccc(S(=O)(=O)N3CCOCC3)cc21)N1CCN(c2cccc(C(F)(F)F)c2)CC1	.	.	-18%	-4%	-3%	.
COc1ccccc1-c1nccc(NCc2cccs2)n1	0	79µM*	.	.	.	.
Cc1ccc(NC(=O)Nc2cccs2)c(C)c1	.	.	-20%	-6%	18%	.
COc1cc(/C=C2\C(C)=C(C#N)c3nc(N)c(C#N)c(C)c32)ccc1OCC(=O)O	-12	?	?	14µM*	?	?
CCOc1ccc(CNC(=O)COc2cc(=O)n(C)c3ccccc23)cc1	.	.	-5%	-5%	5%	.
Cc1cc(C)c(OCC(=O)N(Cc2ccco2)Cc2ccco2)c(C)c1	.	.	-6%	?	0%	.
CCN(CC)c1ccc(NC(=O)C2COc3ccc(OC)cc3C2)c(C)c1 (centres undefined)	.	.	-20%	?	11%	.
COC(=O)C1=C(C(=O)OC)[C@@H]2N(Cc3ccccc3)c3ccccc3[C@@]23C[C@@H](C(=O)OC)N(C(=O)c2ccco2)C3=N1	2	9%	6%[11.6 µM]	10%[11.5 µM]	2%[11.6 µM]	7%[11.4 µM]
CCOC(=O)c1cc(CC)sc1/N=C/c1c(O)ccc2ccccc12	-34*	-19%	-7%	?	-12%	?
COC(=O)c1ccc(C(=O)OC)c(NC(=O)/C=C/C(=O)O)c1	5	40µM*	-7%	-15%	-6%	?
N#C/C(=C\c1ccc(N2CCOCC2)o1)C(=O)NCC1CCCO1 (centres undefined)	-2	-1%	-12%	-3%	3%	?
c1ccc(Cn2nnc3c(Nc4ccc5c(c4)OCO5)nc(C4CC4)nc32)cc1	1	89µM*	?	-16%	?	?
Cc1ccc(-n2ncc3c(Nc4cccc(C)c4)ncnc32)cc1	.	.	-14%	6%	-15%	.
[O-][n+]1c2c(c3c4non(O)c4ccc31)CCCC2	0	-6%	?	14µM*	10%	2%
Nc1c(C(=O)NCc2cccnc2)sc(=S)n1-c1ccccc1	-7	13µM*	4%	-9%	-3%	-12%
COc1ccc2cc(Br)ccc2c1CC(=O)N1CCCC1	0	6%	.	.	.	.
CNC(=S)NNc1ccccc1[N+](=O)[O-]	-1	2.5µM*	-20%	?	2%	5%
N[C@H](CS)C(=O)O	.	32µM*	-12%	?	?	.
Cc1cc2cc(CNC(=O)c3ccc(Br)o3)ccc2n1C	-24	28µM*	-6%	?	-9%	-23%
COC(=O)c1cc(OC)c(OC)cc1NC(=O)c1cccc(OC)c1OC	0	21%	-9%	-13%	-3%	92%
CCN(CC)S(=O)(=O)c1cccc(C(=O)N/N=C(\C)c2ccc(O)cc2O)c1	6	16%	-16%	8%	?	25µM*
SMILES	FBPA coupling cs	Sfp PPTase inh	Tau fluor cs	Tau ThT inhib	Tau FP inhib	JMJD2E inh
CCCCCCCn1c2c(c(=N)c3c1CCC3)CCCC2	0	-9%	3%	3%	-1%	3.5µM*
COc1cccc(C(c2sc3nc(C)nn3c2O)N2CCc3ccccc3C2)c1 (centres undefined)	2	32µM*	-3%	-13%	0%	7%
CCc1c(C)[nH]c2ccc(OC)cc2c1=S	-3	10µM*	-15%	?	-5%	?
N#Cc1c(SCC(=O)Nc2ccc(C(F)(F)F)cc2)sc2c(O)cc(=O)[nH]c12	0	?	.	.	.	.
Cc1nc2ccccc2nc1SCC(=O)c1ccccc1	4	45µM*	-21%	?	6%	-10%
O=C(Cn1cc[n+](Cc2ccccc2)c1)c1ccc([N+](=O)[O-])cc1	1	4%	-9%	?	2%	-3%
c1ccc(-c2nc(-c3cccnc3)cs2)cc1	-1	-10%	.	.	.	.
CCCCCC#CCC#CCC#CCC#CCCCC(=O)O	4	-15%	-15%	?	-15%	16µM*!
COc1ccccc1NC(=O)/C=C\C(=O)O	-2	16%	-7%	-10%	-1%	-12%
Oc1ccc(-c2csc(Nc3cccc4ccccc34)n2)cc1O	-7	50µM*	.	.	.	.
COc1ccc(-c2[nH]c(-c3ccc(O)cc3)nc2-c2ccccc2)cc1	.	.	22µM*[quencher]	?	7%	.
CCCCCCc1c(O)c2ccccc2[nH]c1=O	0	8%	-14%	-17%	-1%	?
Cc1ccsc1/C=N/n1c(COc2ccccc2)n[nH]c1=S	4	-10%	-10%	-9%	-4%	1%
CCOC(=O)C(=O)C1(C(=O)OCC)Oc2cc(OC)cc(OC)c2C(=O)C1c1ccccc1 (centres undefined)	1	-19%	-7%	3%	-10%	?
CCc1nnc(NC(=O)CSc2nc(-c3ccc(F)cc3)cc(-c3ccccc3)c2C#N)s1	3	32µM*	-9%	-4%	-8%	-4%
